About 1,700 (0.5%) of roughly 340,000 compounds were called active. Rule as the data show it: active = inhibition above about 40%; inactive = the rest. Only a selection was taken, and actives are over-represented in it overall.
Each compound was assayed against Cysteine protease ATG4B (Homo sapiens) (UniProt Q9Y4P1) (assay: blockers of ATG4B cysteine protease activity – biochemical, fluorescence, uHTS, primary screen (AID 504462)). Conditions: ATG4B cleavage of LC3-PLA2, NBD-HPC fluorescence, 1 h; at 8.33 µM; hits give high values.
Chain of Cysteine protease ATG4B (Homo sapiens) (Q9Y4P1 whole entry, looked up): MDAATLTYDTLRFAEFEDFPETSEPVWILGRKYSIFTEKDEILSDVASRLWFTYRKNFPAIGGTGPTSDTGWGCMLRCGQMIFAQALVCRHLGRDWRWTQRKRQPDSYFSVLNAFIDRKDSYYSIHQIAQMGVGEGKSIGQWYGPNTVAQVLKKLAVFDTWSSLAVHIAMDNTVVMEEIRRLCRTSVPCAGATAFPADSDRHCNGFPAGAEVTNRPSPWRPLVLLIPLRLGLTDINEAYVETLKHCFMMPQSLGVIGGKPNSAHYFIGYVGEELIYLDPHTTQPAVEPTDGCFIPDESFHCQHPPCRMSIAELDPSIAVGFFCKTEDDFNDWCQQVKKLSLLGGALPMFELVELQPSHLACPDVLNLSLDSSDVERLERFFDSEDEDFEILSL

inhibition, active:
O=C(CSc1nc(-c2ccccc2)cs1)Nc1cccc([N+](=O)[O-])c1 41.4%
Cc1c(Cl)cccc1NC(=S)NCc1ccc2c(c1)OCO2 57.9%
Cc1cccc(NC(=S)NCCc2ccc(Cl)cc2)c1C 48.4%
O=C(Nc1nnc(SCc2ccccc2Cl)s1)c1cccc([N+](=O)[O-])c1 71.7%
CN(Cc1c(F)cccc1Cl)S(=O)(=O)c1cccs1 49.8%
O=C1N=C(N2CCc3ccccc3C2)S/C1=C\c1ccc(O)cc1 67.7%
COc1cnc(-c2ccccn2)nc1Oc1ccc(C(C)(C)C)cc1 59.3%
S=C(NCCc1ccccc1)NCc1ccccc1Cl 48.6%
Cc1ccc(C2=Nc3c(ccc4ccccc34)C(c3ccncc3)=NN2)cc1 60.3%
COc1ccc2c(c1)CCc1c(C(=O)N3CCc4ccccc4C3)noc1-2 55.6%
Fc1cccc(Cl)c1CSc1ccc(-c2ccco2)nn1 41.7%
CCc1nc(N2CCN(C(C)=O)CC2)c2c3c(sc2n1)CCCC3 45.4%
COc1ccc(/C=C2/SC(=O)N(CCCCCC(=O)Nc3ccccc3C(=O)O)C2=S)cc1 55.6%
CCOC(=O)c1c(C)[nH]c2c1-c1ccccc1C(=O)C2=O 47%
CCOc1ccc2c(c1)C(c1ccc(C)cc1)=NNC(c1ccc(C)cc1)=N2 65.9%
O=C(COC(=O)/C(=C/c1cccs1)c1cccs1)NCc1ccccc1Cl 56%
Cc1ccc(Oc2cc(NC(=O)CCCn3nc(C)c([N+](=O)[O-])c3C)cc([N+](=O)[O-])c2)cc1 62%
NC(=O)c1sc2nc3c(c(-c4ccccc4)c2c1N)CCC3 42.3%
O=C(NCc1ccccc1)[C@H]1C[C@@H]1[C@H](NP(=O)(c1ccccc1)c1ccccc1)c1ccccc1 55.2%
COc1ccc(/C=C2\CCc3ccccc3C2=O)c(OC)c1OC 41.9%

inhibition, inactive:
CCN(CC(=O)Nc1c(F)cccc1F)C(=O)c1ccc(-c2ccccc2)cc1 4.11%
COCCCNC(=O)C1CCN(c2ccc(N3CCOCC3)nn2)CC1 -8.6%
Cc1cc([N+](=O)[O-])nn1CCCC(=O)Nc1cccnc1Cl -6.6%
COc1cccc(NC(=O)C/C(C)=N/NC(=O)C2CCCCC2)c1 1.29%
O=C(c1ccc(S(=O)(=O)N2CCCC2)cc1)N1CCN(c2ccccc2F)CC1 0.98%
CCc1c(O)cc2n(c1=O)-c1ccccc1C2(C)C -8.25%
Cc1ccccc1CSc1nnc(-c2ccccc2)c(=O)[nH]1 11.3%
COc1cccc(-c2coc3cc4oc(=O)c(CC(=O)O)c(C)c4cc23)c1 2.29%
Cc1cccc(N2CCN(C(c3ccc(N(C)C)cc3)c3nnnn3C(C)(C)C)CC2)c1C (centres undefined) -1.38%
COc1ccccc1CNC(=O)COC(=O)c1cccs1 0.37%
CCN=C1SC(CC(=O)Nc2ccc(C)cc2)C(=O)N1CC (centres undefined) -0.27%
CCCCN(C1CCS(=O)(=O)C1)S(=O)(=O)c1ccc(C(C)C)cc1 (centres undefined) 6.86%
CCOc1ccc(-n2c(SCC(=O)OC)nc3sc4c(c3c2=O)CCN(C)C4)cc1 5.88%
COc1ccc(NCCc2ccccn2)cc1 -5.58%
Cc1ccc(-c2nnn(CC(=O)N(CCO)C(C(=O)NC(C)(C)C)c3ccncc3)n2)cc1 (centres undefined) 3.82%
O=C(/C=C/NNC(=O)c1cccc(Br)c1)c1ccccc1 8.45%
O=C(c1ccc(OC2CCN(C(=O)c3cccnc3)CC2)cc1)N1CCCCCC1 19.9%
O=C(NCCS(=O)(=O)c1ccc(Br)cc1)c1ccccc1Cl 4.71%
COC(=O)N/N=C/c1c[n+]([O-])c2ccccc2[n+]1[O-] -2.96%
CCN1CCN(C(C(=O)NC2CCCC2)c2cc3c(cc2[N+](=O)[O-])OCO3)CC1 (centres undefined) -0.97%
O=C(c1ccc(Cl)c([N+](=O)[O-])c1)N1CCN(c2ccccc2)CC1 -2.12%
O=C(N/N=C\c1ccc(Br)cc1)c1ccc(Cn2cccn2)o1 -3.61%
CCN(CC)C(=O)c1sc2nc(-c3ccccc3)ccc2c1N -13.8%
O=C(c1ccc(CSc2ccccc2)cc1)N1CCCCCC1 15.3%
Cn1cc(Cl)c(C(=O)NNC(=S)Nc2cccc(Cl)c2)n1 -0.09%
N#Cc1c(-c2ccccc2)nc(SCc2cccc(C(F)(F)F)c2)[nH]c1=O 34.9%
CCCCn1c(N)c(N(CC)C(=O)c2ccccc2C(F)(F)F)c(=O)[nH]c1=O 1.66%
COc1ccc(-n2cnnc2SCC(=O)Nc2cccc([N+](=O)[O-])c2)cc1 -7.34%
O=C(C1CC1)N1CCN=C1SCc1ccc(Cl)cc1 -5.2%
Cc1cc(C)n(-c2nnc(C)n2NC(=O)c2cccc(Cl)c2)n1 -11.2%
O=C(CSc1nnnn1C1CCCC1)Nc1ccc2c(c1)OCCO2 -5.58%
COc1cc(C)c(S(=O)(=O)N2CCOCC2)c(C)c1C -9.43%
COc1ccc(N(CC(=O)Nc2ccc(C)cc2C)S(=O)(=O)c2ccccc2[N+](=O)[O-])c(OC)c1 -12.7%
C/C(=N\NC(=O)CSc1nc2ccccc2c(=O)n1-c1ccccc1C)c1cccs1 8.49%
N#Cc1ccc(Oc2cc(C(F)(F)F)nc(-c3ccccn3)n2)cc1 -10.2%
CC12c3ccccc3C(c3ccccc31)C1C(=O)N(Cc3cccnc3)C(=O)C12 (centres undefined) -4.51%
NC(=O)c1ccc(Nc2ccc3c(c2)CCC3)c([N+](=O)[O-])c1 29.8%
Cc1cccc(OC(=O)c2sc3ncn(C)c(=O)c3c2C)c1 -3.95%
N#Cc1c(-c2ccc(F)cc2)nc(-c2ccccc2)[nH]c1=O 5.66%
CCn1c2ccccc2c2cc(CC(N)=O)ccc21 25%
Cn1c2ccccc2c2c(C(=O)N3CCN(c4ccc(F)cc4)CC3)cn(C3CCCC3)c(=O)c21 -29.5%
CN(C)C(=O)c1ccc(NC(=O)COC(=O)c2cc3c(s2)CCCCC3)cc1 -5.46%
COc1ccc(C)cc1NC(=O)CSc1nnc2ccc(-c3ccccn3)nn12 -1.16%
O=C(C1CCN(S(=O)(=O)Cc2ccccc2)CC1)N1CCCc2ccccc21 13.8%
CN(CC(=O)Nc1cccc(F)c1)C(=O)C1CC(=O)N(CCc2ccccc2)C1 (centres undefined) -5.48%
O=C(c1ccco1)N1CCN(CC(=O)N(C2CCCCC2)C2CCS(=O)(=O)C2)CC1 (centres undefined) 0.94%
CC1CN(Cc2ccccc2)C(=S)NC1=O (centres undefined) -11%
CC1O[C@H](OC2C(COC3OC(CO)C(O)[C@H](O)C3O)OC(OC3CC[C@]4(C)C(CC[C@@]5(C)[C@@H]4C=C[C@]46OC[C@@]7(CCC(C)(C)C[C@H]74)C(O)C[C@@]56C)C3(C)C)C(O)C2O)C(O)C(O)C1O (some centres undefined) -8.64%
CCOCC(=O)Nc1ncc(S(=O)(=O)c2ccc([N+](=O)[O-])cc2)s1 -0.99%
CCCN1C2CCCC1CC(NC(=O)c1cccc(OC)c1)C2 (centres undefined) -4.61%
CC(C)CNc1ncnc2c1cnn2Cc1ccc(Cl)cc1 -1.96%
CCOC(=O)N1CCC(NC(=O)Cn2cc3c(n2)CCCCC3)CC1 -3.87%
O=C(CNC(=O)[C@@H]1Cc2ccccc2CN1)NC1CCCCC1 -3.14%
O=C(NCc1cccc(CNC(=O)Nc2cccc(O)c2)c1)Nc1cccc(O)c1 27.4%
O=C1CN(C(=O)COc2c(Cl)cccc2Cl)c2ccccc2N1 -0.21%
CC1=CC2=NC(=O)/C(=C/c3coc4ccccc4c3=O)C(=N)N2O1 -5.2%
O=C1CSC(=S)N1c1ccc(Cl)c(Cl)c1 4.82%
O=C(CN1CCOCC1)Nc1c(-c2ccccc2)c2cc(Br)ccc2[nH]c1=O 3.52%
FC(F)(F)c1cccc(N/N=C/c2ccccc2)c1 -3.29%
CN1C(=O)[C@H]2[C@@H](C3CC3)N3C(=O)CN(Cc4ccccc4)C(=O)[C@@]3(C)[C@H]2C1=O 0.76%
CC(=O)c1cc(-c2ccccc2)n(CCC(=O)NC2CCCCCC2)c1C -4.01%
CCNC(=O)c1ccc(OCC(=O)Nc2ccc(F)cc2)c(OC)c1 2.31%
CC(C(=O)NCCc1ccc(S(N)(=O)=O)cc1)N1C(=O)CC(C)(C)Sc2ccccc21 (centres undefined) 1.71%
O=C(CCc1ccccc1)Nc1ccc(NC(=O)C2CC2)nc1 -15.9%
Cc1sc2nc(CC(N)=O)[nH]c(=O)c2c1-c1ccccc1 5.21%
O=C1c2ccccc2C(=O)N1CCC(c1ccccc1)c1ccco1 (centres undefined) 15.9%
Cc1nn(Cc2ccccc2Cl)c(C)c1NC(=O)Cn1nc([N+](=O)[O-])c(Cl)c1C -0.32%
O=C1Nc2cc(Cl)c(Cl)cc2N(O)N1c1ccccc1Cl 0.16%
O=C1c2ccccc2C(=O)N1CCCCCCN1C(=O)c2ccccc2C1=O 2.67%
